{"source": "PubChem BioAssay", "note": "Measured potencies and affinities stand elsewhere. The source made the active and inactive calls.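 The calls were made as follows: active = a fitted half-maximal concentration no higher than twice the top valid tested dose, with signal falling as cells die; inconclusive = flat curve between -70% and -30%, or poor fit; inactive = the rest, including signal rising instead of falling.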"}
{"assay": "HeLa cell cytotoxicity, dose response, cytotoxicity control, ATP luminescence, cherry-pick samples (AID 687004)", "details": "HeLa viability, ATP luminescence (CellTiter-Glo), 48 h; series mostly up to 26 µM"}
{"smiles": "c1ccc(-n2ncc3c(NCc4ccc5c(c4)OCO5)ncnc32)cc1", "outcome": "inactive"}
{"smiles": "C[C@@H]1CCCCO[C@@H](CN(C)C(=O)NC2CCCCC2)[C@H](C)CN([C@@H](C)CO)C(=O)c2cc(NS(=O)(=O)c3cn(C)cn3)ccc2O1", "outcome": "inactive"}
{"smiles": "O=C(CCN1CCCCC1)NCC[C@@H]1CC[C@H](NC(=O)c2ccc(F)cc2)[C@@H](CO)O1", "outcome": "inactive"}
{"smiles": "O=C(c1c(Cl)cccc1Cl)N1CCN(c2ccccn2)CC1", "outcome": "inactive"}
{"smiles": "COCC#Cc1ccc2c(c1)O[C@H](CN(C)S(=O)(=O)c1ccc(OC)cc1)[C@H](C)CN([C@H](C)CO)S2(=O)=O", "outcome": "inactive"}
{"smiles": "C[C@H](NC(=O)C[C@@H]1C=C[C@H](NC(=O)CN2CCOCC2)[C@H](CO)O1)c1ccccc1", "outcome": "inactive"}
{"smiles": "N#Cc1ccc(C23CC4(C2)[C@H](CN(Cc2ccc(C(F)(F)F)cc2)[C@@H]4c2ccccc2)C3c2ccccc2)cc1", "note": "(some centres undefined)", "outcome": "inactive"}
{"smiles": "CC(C)c1ccc(OCC(=O)NC(C)c2ccccc2)cc1", "note": "(centres undefined)", "outcome": "inactive"}
{"smiles": "Cc1c(C(=O)NC(=S)Nc2ccc(N3CCOCC3)cc2)cccc1[N+](=O)[O-]", "outcome": "inactive"}
{"smiles": "COc1ccccc1NC(=O)c1cn(C)c(=O)c2cc(OC)c(OC)cc12", "outcome": "inactive"}
{"smiles": "Cc1c(Cl)cccc1NC(=O)C1NC(=O)CC1c1ccccc1", "note": "(centres undefined)", "outcome": "inactive"}
{"smiles": "CNC[C@H]1Oc2cc(Br)ccc2S(=O)(=O)N([C@H](C)CO)C[C@H]1C", "outcome": "inactive"}
{"smiles": "Cc1noc(C)c1NC(=O)N(C)C[C@@H]1Oc2ccc(NC(=O)NC(C)C)cc2CC(=O)N([C@@H](C)CO)C[C@@H]1C", "outcome": "inactive"}
{"smiles": "CN1c2ccc(-c3ccc(F)cc3)cc2[C@@H]2[C@@H](CCN2C(=O)C2CCOCC2)[C@@H]1CO", "outcome": "inactive"}
